HP1b chromo inh: inhibitors of HP1-beta chromodomain binding to methylated histone tails; P83916; AlphaScreen HP1-beta / biotin-H3K9me3 peptide binding; Potency, µM (series often up to 114 µM), without a hit: at the top dose activity change, negative = inhibition, most hits filed as inhibitors; hit rate 0.56% among 390,000; AID 540317; also: nearly all actives have a fitted effect of over 70% in size
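HP1-beta protein (50 nM final) preincubated 30 min at room temperature with biotinylated H3(1-18)K9me3 peptide (50 nM) in PBS pH 7.4, 0.01% Tween-20, then compound added for 30 min. AlphaScreen streptavidin donor/nickel chelate acceptor beads (10 ug/mL final), 30 min dark, luminescence read.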
BAZ2B inh: inhibitors of human BAZ2B bromodomain; Potency, µM (top dose mostly 114 µM), for inactives: top-dose activity change, negative = inhibition, actives largely listed as inhibitors; AlphaScreen BAZ2B-H3K14Ac peptide displacement; Q9UIF8; hit rate 4.4% among 360,000; also: % is scaled to controls: 0 for no effect and ±100 for the full control effect; nearly all actives have a fitted effect of over 60% in size
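AlphaScreen displacement of biotin-H3(5-23)K14Ac peptide (50 nM final) from BAZ2B (50 nM final) in PBS pH 7.4, 0.01% Tween-20; complex preformed 30 min RT, then compounds (top 110 uM) 30 min RT, beads 20 min dark.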
JMJD2A Tudor: blocks the human JMJD2A Tudor domain; AlphaScreen JMJD2A-Tudor / H3K4me3 peptide binding; Potency, µM (top dose mostly 114 µM), without a hit: top-dose activity change, negative = inhibition, most hits filed as inhibitors; hit rate 4.4% among 390,000; also: % is scaled to controls: 0 for no effect and ±100 for the full control effect; nearly all actives have a fitted effect of over 50% in size
Sfp inh: blocks B. subtilis Sfp PPTase activity; Q9F4F7; Biochemical Sfp PPTase activity, qHTS; Potency, µM, for inactives: largest response in the series, negative = inhibition, actives largely listed as inhibitors; hit rate 3.5% among 310,000;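 also: the enzyme is Sfp with the accession as filed and its product quenches rhodamine fluorescence; 0% = enzyme reaction without inhibitor and -100% = no enzyme wells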
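Fluorescence-quenching assay with 15 nM Sfp, 5 uM rhodamine-CoA and 12.5 uM BHQ-2-labelled ybbR peptide in pH 7.6 Hepes/MgCl2 buffer. Enzyme was pre-incubated with compound for 15 min at room temperature. Rate was taken from the 30-min fluorescence change (525/598 nm).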
G9a inh: G9a (human) methyltransferase inhibition; Q96KQ7; Potency, µM (top dose mostly 102 µM), for inactives: at the top dose activity, negative = inhibition, usual class: inhibitors; hit rate 8.8% among 350,000; G9a H3K9 monomethylation, AlphaScreen, 2 h; also: % is scaled to controls: 0 for no effect and ±100 for the full control effect; nearly all actives have a fitted effect of over 75% in size
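Using a bead-based AlphaScreen, monomethylated H3K9 product from 2 h room-temperature reactions (G9a 20 nM, peptide 500 nM, SAM 20 uM) was detected with 0.5 ug/mL rabbit anti-H3K9me1 antibody.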
* marks the source's active call; other numbers are inactive results; ? = inconclusive; · = not tested or not shown; [ ] = remark or other dose. Only some compounds are listed: those with a hit (about 12% of all), similar ones and a draw of the others. Calls follow the shape of the dose curve; as a rule, active = well fitted curve in the direction sought with a large enough effect; inconclusive = small, poorly fitted or top-dose-only effect, or another doubt; inactive = no such curve, though single readings can be large; an effect the other way counts as inactive or inconclusive. Potency is read from the fitted curve at half-maximal effect.

SMILES	HP1b chromo inh	BAZ2B inh	JMJD2A Tudor	Sfp inh	G9a inh
CCCS(=O)(=O)N1CCN(CC2CC=CCC2)CC1 (stereo not given)	-55%	56µM*	0.89µM*	-23%	7.1µM*
CCC1CCCCN1CCCNC(=O)C1CCN(Cc2nc(-c3ccc(Cl)cc3)oc2C)CC1 (stereo not given)	26%	-15%	-19%	20%	26%
Cc1ccc(-c2nc(C(=O)NCc3ccc(Cl)cc3)c3n2CCCCC3)cc1	16%	4%	-7%	·	6%[59 µM]
CCOC(=O)c1cnc2c(OC)cccc2c1N1CCN(c2ccccn2)CC1	-8%	-32%	-32%	6%	?
O=[N+]([O-])c1ncccc1OCc1ccc(-c2ccccc2)cc1	32%	-9%	-5%	3%	23%
Cc1cc(CNCc2c(C(=O)N3CCCCCCC3)nc3ccc(Cl)cn23)nn1C	36%	-21%	-11%	27%	-38%
O=C(N/N=C/c1ccc2c(c1)OCO2)c1sc2cc(Cl)ccc2c1Cl	103%	?	89µM*	-11%	1%[59 µM]
O=C(O)/C=C/C(=O)Nc1ccccc1C(=O)Nc1ccccc1	64%	-35%	-16%	79µM*	?
O=C(CCCN1C(=O)C(c2ccccc2)Oc2cccnc21)NCc1ccccc1F (stereo not given)	24%	-2%	-19%	9%	-3%[59 µM]
COc1ccc(-c2csc(N(CCCN(C)C)C(=O)c3ccc(C)cc3)n2)cc1	-8%	?	?	3%	79µM*
O=C(Nc1nnc(-c2ccco2)o1)c1ccc(N2C(=O)CCC2=O)cc1	27%	18µM*	28µM*	79µM*	-26%
S=C(NCCCc1cnc[nH]1)NCCCN(CCc1ccc(Cl)cc1)c1ccc(Br)cn1	?	·	45µM*	·	·
Cc1c(N(CC(=O)O)S(=O)(=O)c2ccccc2)c(=O)n(-c2ccccc2)n1C	37%	-16%	-9%	5%	·
O=C1NN(c2ccccc2)C(=O)/C1=C\c1cccc(OC(=O)c2cccs2)c1	3%	56µM*	?	50µM*	?
CC(=O)Nc1ccc2nc(-c3ccccn3)[nH]c2c1	12%	?	56µM*	50µM*	?
Cc1[nH]nc2c1C(c1ccccc1F)NC2=O (stereo not given)	39%	10%	-9%	14%	6%
CCOC(=O)N1CCN(C(=O)CNC(=O)c2ccc(Cl)cc2Cl)CC1	41%	-3%	5%	·	-7%[12.7 µM]
CCOc1ccc2[nH]cc(S(=O)(=O)c3ccc(Cl)cc3)c(=O)c2c1	16%	?	-17%	-1%	71µM*
COCCN1C(=O)C(O)=C(C(=O)c2ccco2)C1c1cccc(Oc2ccccc2)c1 (stereo not given)	5%	-14%	?	-12%	?
Cc1ccc(C(=O)O/N=C(\N)c2ccccn2)c(Cl)c1	37%	7%	8%	14%	·
C=CCc1ccccc1OCC(O)CN1CCN(c2ccc(C)cc2)CC1 (stereo not given)	?	28µM*	3.5µM*	?	13µM*
Brc1cccc(OCCCCn2cncn2)c1	?	50µM*	25µM*	?	25µM*
CSc1nnc(C)c(/C=C/Nc2ccc(F)cc2F)n1	21%	?	-35%	-10%	?
COc1cccc(C(C(=O)NC2CCCCC2)N(Cc2ccco2)C(=O)c2ccccn2)c1 (stereo not given)	6%	-19%	-13%	1%	-6%
COc1ccc(/C=C/C(=O)c2cc(Br)ccc2O)cc1OC	38%	?	-19%	-13%	25µM*
SMILES	HP1b chromo inh	BAZ2B inh	JMJD2A Tudor	Sfp inh	G9a inh
O=S(=O)(c1ccc(Cl)s1)N1CCN(C/C=C/c2ccccc2)CC1	?	?	1µM*	-27%	14µM*
O=[N+]([O-])c1cccnc1SCc1c(F)cccc1Cl	7%	?	-26%	23%	·
CCC1ON(C(C)C)C2c3nc4ccccc4n3CC12 (stereo not given)	44%	-1%	-4%	14%	?
CCCNC(=O)c1cn(CC)c2cc(N3CCN(C)CC3)c(F)cc2c1=O	20%	4%	0%	16%	-12%[12.7 µM]
CN1CCN(C(=O)C2CCCN(S(=O)(=O)c3ccc(Cl)cc3)C2)CC1 (stereo not given)	?	50µM*	0.71µM*	-25%	10µM*
COC(=O)c1ccccc1NC(=O)CN(C)S(=O)(=O)c1cc(C)ccc1OC	12%	4%	-10%	2%	12%[12.7 µM]
Cn1c(SCC(=O)N/N=C/C=C/c2ccco2)nc2ccccc21	-14%	45µM*	?	-9%	7.1µM*
CCCn1c(C)nc2c(NCCN3CCCC3)nc(C)nc21	·	·	·	17%	·
COC(=O)c1sccc1-c1ccc(/C=N/OC(=O)c2ccccc2)o1	13%	1%	-14%	50µM*	-1%
C[N+]1(CC2COC(c3ccccc3)(C3CCCCC3)O2)CCCCC1 (stereo not given)	·	·	·	3%	?
O=C(Nc1ncc(S(=O)(=O)c2ccc([N+](=O)[O-])cc2)s1)c1cccnc1	0%	-29%	-23%	5%	50µM*
Oc1c(C(c2cccs2)N2CCN(c3ccccc3)CC2)ccc2cccnc12 (stereo not given)	·	40µM*	·	40µM*	1.3µM*
Cn1c(-c2nc(-c3ccccc3)cs2)nc2ccccc21	·	·	·	45µM*	·
CCOc1cc(S(=O)(=O)n2ccc(C)n2)ccc1Br	34%	3%	6%	17%	27%
Cc1ccccc1-n1c(-c2csc3ccccc23)n[nH]c1=S	10%	-38%	?	14%	2µM*
NC(=O)NNc1cccc(Cl)n1	39%	-15%	-10%	?	-30%
CCN1CCCc2cc(CN(CCN3CCOCC3)C(=S)Nc3ccccc3OC)ccc21	-38%[57 µM]	40µM*	40µM*	15%	25µM*
CCN(CC)CCNC(=O)c1ccc(NC(=O)c2ccc(S(=O)(=O)N(C)c3ccccc3OC)cc2)cc1	-7%	·	-26%	·	·
COc1cccc(/C=C2\C(=O)N(c3cccc(C)c3)C(=O)c3ccccc32)c1	-14%	?	-31%	-15%	18µM*
Brc1cccc(-c2cnc3n2CCCCC3)c1	-16%	-10%	?	-17%	45µM*
CCN(CC)CCN1C(=O)C(O)=C(C(=O)c2ccco2)C1c1ccccn1 (stereo not given)	46%	?	89µM*	-25%	11µM*
CCCNC(=O)c1ccc2c(c1)ncn2-c1ccccc1OC	-7%	9%	1%[11.4 µM]	6%	-2%[59 µM]
COc1ccc(C2C(C#N)=C(N)SC(N)=C2C#N)cc1OC	6%	-11%	56µM*	?	?
O=C(NC1CCOCC1)C1CCC(=O)N(Cc2ccc(Cl)cc2)C1 (stereo not given)	14%	1%	0%	-4%	·
Cc1cc(C)c(NC(=O)CSc2nc3ccccc3c3nc(CCn4cncc4C)nn23)c(C)c1	18%	-5%	-21%	·	-5%[59 µM]
CC(Oc1ccc(Cl)cc1Cl)C(=O)NCCCCc1ccccc1 (stereo not given)	233%	125%	203%	-10%	78%[59 µM]
